Structures are written as SMILES. Out of some 200,000 compounds screened, about 18,000 (9%) were called active. Many of the other results were omitted from the sample, so actives are more common in it than they were. Values without a mark were called inactive. Rule as the data show it: active = inhibition above about 50%; inactive = the rest.

97 compounds from PubChem BioAssay AID1063 (University of Pittsburgh Molecular Library Screening Center, 2008) can be followed below.

This assay in a line: antileishmanial activity against promastigotes – primary screen (AID 1063).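 Also: promastigotes grown with compound for 44 hours at 28 °C.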 The following applies: Leishmania major promastigotes, resazurin fluorescence viability; at 10 µM; active compounds read high.
Regarding `Cc1cccc(N(CC(O)CN(C)C)S(=O)(=O)c2ccccc2)c1` (configuration not stated), the inhibition is 95.9% (active). For `CCC1CCc2c(sc(NC(C)=O)c2C#N)C1` (configuration not stated), the inhibition was -3.49%. With `COc1ccc(C(=O)NNC(=O)c2cc(C)[nH]n2)cc1` the figure was -2.25%; with `O=C(Nn1cnc2ccccc2c1=O)c1ccc([N+](=O)[O-])cc1Cl`, -9.04%. With `c1ccc(CN2CCC(N=C3NN=C(c4ccc5c(c4)OCCO5)CS3)CC2)cc1` the figure was 75.9% (active). With `Cc1ccc(NN=C2C(=O)OC(C)(C)OC2=O)c(C)c1` the figure was -4.89%; with `CCOC(=O)N1CCC(=NNC(N)=O)CC1`, -11.1%; with `CN(C)CCCNC(=O)/C=C/c1ccc(OCc2c(F)cccc2Cl)cc1`, 89.1% (active). For the compound `COc1ccccc1OCc1ccc(C(=O)N2CCN(C)CC2)o1`, the inhibition was -7.4%. As for `Cc1nnc(SCc2cccc(Cl)c2)n(N)c1=O`, the inhibition was 9.66%.

Consider `c1nnc2c3c4c(sc3ncn12)CCC4`, for which the inhibition was -5.73%. For `COc1ccc(C2C(C(=O)Nc3ccccc3OC)=C(C)Nc3nnnn32)c(OC)c1` (configuration not stated), the inhibition is 15.1%. With `O=C(NCCc1ccccc1)c1ccc(OCCOc2ccccc2)cc1` the figure was -1.38%. With `Brc1ccc2nc(N3CCCC3)sc2c1` the figure was 17%; with `COc1ccc(C[C@H]2CN3C(=NC[C@H]3C)N2CCNC(=O)CCC2CCCCC2)cc1`, 31.8%.

As to `Cn1nnnc1SCC(=O)NNC(=O)c1ccc(Br)cc1`, the inhibition was -7.24%. As for `COc1ccc(Cl)cc1N(CC(=O)N/N=C/c1ccc(OCC(N)=O)cc1)S(C)(=O)=O`, the figure is 30.9%; as for `Cc1ccc(C(C[N+](=O)[O-])c2c(C)cc3ccccn23)cc1` (configuration not stated), 100% (active); as for `CCOC(=O)c1cc(-c2ccc(F)cc2)n(CC(=O)NCc2ccccn2)c1C`, 3.59%.

Turning to `COc1ccc(-c2csc(Nc3ccc(O)cc3)n2)cc1`, the inhibition was 23%. As for `CCOC(=O)c1cnc(Nc2nc3ccccc3o2)nc1CSC(=S)N1CCCCC1`, the figure is 56.7% (active).

Consider `COc1ccc(CCNC(=O)CSc2nc(-c3ccc(OC)c(OC)c3)ccc2C#N)cc1`, for which the inhibition is 27.6%. As for `CCOC(=O)Nc1ccc(NC(=O)OCC)cc1`, the figure is -2.26%. With `CCOc1ccc(NC(=O)CCS(=O)(=O)c2ccc3c(c2)CCCN3C(=O)CC)cc1` the figure was 62.8% (active). As for `O=C(CCN1C(=O)C2C3C=CC(C3)C2C1=O)Nc1ccccc1F` (configuration not stated), the figure is -3.49%; as for `Cc1noc(C)c1/C=N/Nc1ccc2ccccc2n1`, 56.6% (active). Consider `CC(=O)NC(CC(=O)O)c1ccc(F)cc1` (configuration not stated), for which the inhibition was -5.31%. With `CC1CC(C)CN(CC(=O)N2c3ccccc3CCc3ccccc32)C1` (configuration not stated) the figure was 18.5%; with `Clc1ncn(CCOc2ccccc2)c1Cl`, -6.41%. With `CCc1c(C)nc2cc(C)[nH]n2c1=O` the figure was 65% (active). With `O=C(NN=C1CCC(=NNC(=O)c2cccnc2)CC1)c1cccnc1` the figure was -9.82%; with `CC(Sc1nncn1C)C(=O)Nc1cc(C(F)(F)F)ccc1N1CCOCC1` (configuration not stated), -8.57%; with `O=C(NCc1cccnc1)c1cccnc1Sc1ccc(Cl)cc1`, 84.6% (active).

With `O=C(Nc1c2c(nc3ccccc13)CCCC2)c1ccccc1Br`, the inhibition was 6.31%.

Consider `CCCOc1ccc(C(=O)C(CCC(CNCC)C(=O)c2ccc(OCCC)cc2)CNCC)cc1` (configuration not stated), for which the inhibition is 100% (active). As for `Cc1ccc(NC(=O)c2ccc(S(=O)(=O)NCC3CCCO3)cc2)cc1C` (configuration not stated), the figure is 12.2%; as for `Cc1cc([N+](=O)[O-])c(-c2ccc(/C=N/n3cnnc3)o2)cc1Cl`, 2.86%; as for `Cc1cc(OCCN2CCCC2)cc(C(C)C)c1`, 92.5% (active). As for `CCC(O)C1CCN(Cc2cn(-c3ccc(OC)cc3)nc2-c2cccc(F)c2)CC1` (configuration not stated), the figure is 30.3%; as for `O=C(Nc1ccc(F)cc1)C1CCN(C(=O)c2ccc([N+](=O)[O-])cc2)CC1`, 5.08%. With `CSc1ccccc1NC(=O)CN(C)CC(=O)Nc1ccc(Cl)cc1[N+](=O)[O-]` the figure was 12%; with `CCCCC(O)(CCCC)C(=O)NN(C(=O)CCl)c1ccccc1`, 54.5% (active).

As to `O=C(CSCc1ccc(Cl)cc1)N1CCCCC1`, the inhibition was -3.7%. For the compound `COc1cc(NC(=O)c2cccs2)ccc1NC(=O)c1ccccc1Cl`, the inhibition is 0.19%. As for `Cc1cccc(Oc2c([N+](=O)[O-])c(=O)n(C)c3ccccc23)c1`, the figure is -3.73%; as for `CS(=O)(=O)N(Cc1ccc(Cl)cc1)c1ccc(C(=O)NCCSCc2ccco2)cc1`, 53.3% (active).

For the compound `CCOC(=O)CSc1nnc(NC(=O)c2cccc(S(=O)(=O)N3CCCC3)c2)s1`, the inhibition is -6.49%. As for `COc1ccc(/C=C/C(=O)c2ccc(OC)cc2O)cc1`, the figure is 7.64%; as for `Cc1ccc(N(C(=O)Cc2cccs2)C2C=CS(=O)(=O)C2)cc1Cl` (configuration not stated), 3.36%; as for `Cc1cccc2cc(CN(Cc3ccc4c(c3)OCO4)Cc3nnnn3C3CCCC3)c(=O)[nH]c12`, 71.8% (active). With `CC(C)c1cc(NCc2ccccn2)n2c(nc3ccccc32)c1C#N` the figure was 8.36%; with `CCC(CC)C(=O)N1CC(=O)Nc2ccc(Br)cc2C1c1ccccc1` (configuration not stated), 14.8%; with `Cc1ccccc1-n1nc(SCC(=O)O)sc1=S`, -4.01%.

As to `C/C(=N\NC(=O)NC1CCCCC1)c1ccc(OC(F)F)cc1OC(F)F`, the inhibition is 46.4%. With `Cc1cc(C)cc(OCC(=O)Nc2nc3ccc([N+](=O)[O-])cc3s2)c1` the figure was -2.84%; with `NC(=O)c1ccc(NC(=O)COC(=O)c2c3c(nc4ccccc24)/C(=C\c2ccc4c(c2)OCO4)CCC3)cc1`, 18.2%; with `CCn1c(SCc2ccc(C)cc2)nnc1-c1nn(-c2ccccc2)ccc1=O`, 5.13%.

For the compound `CC1CCN(C(=S)c2cccc([N+](=O)[O-])c2)CC1`, the inhibition was -0.83%.

`Fc1cc(F)c2nc(Nc3nc4c(F)cccc4s3)sc2c1`: the inhibition was 64.3% (active). With `O=C(Nc1ccccc1F)c1ccccc1-c1ccccc1` the figure was -3.5%. With `O=C(NCCN1CCOCC1)[C@H](Cc1ccccc1)N1C(=O)c2ccccc2C1=O` the figure was -3.08%; with `O=C(CSc1cccc[n+]1[O-])c1ccc(Cl)cc1`, 1.35%. As for `O=C(c1cn2ccccc2n1)N1CCc2c([nH]c3ccccc23)C1c1ccccn1` (configuration not stated), the figure is 13.8%. As for `O=C(Nc1cccn(Cc2ccccc2Cl)c1=O)NC1CCCCC1`, the inhibition is 17.9%.

Take `CC(C)(C)NC(=O)c1cccc(NC(=O)Cc2ccc(Br)cc2)c1`: the inhibition is 94.5% (active). With `COC(=O)c1nn(-c2cccc(Cl)c2)ccc1=O` the figure was -3.04%.

Regarding `CCOc1cc(/C=N/O)ccc1OCc1ccccc1F`, the inhibition was -1.85%. As for `COc1ccc(Cl)cc1C(=O)NCC#N`, the figure is -4%; as for `O=C(CSc1nnc(Nc2ccccc2)s1)Nc1cccnc1Cl`, 66.3% (active); as for `COC(=O)N/N=C/c1ccc(/C=N/NC(=O)OC)cc1`, -5.23%. Consider `O=C(Oc1cccc(NC2=NS(=O)(=O)c3ccccc32)c1)c1ccncc1`, for which the inhibition was -2.71%. As for `Cc1ccc(C)c(-n2nnnc2SCC(=O)c2c(N)n(C)c(=O)n(C)c2=O)c1`, the figure is -5.78%; as for `Cc1ccc(N(C(=O)c2ccc(CN3CCOCC3)o2)C(C(=O)NCCC(C)C)c2cccs2)c(C)c1` (configuration not stated), 90.9% (active); as for `Cc1ccc(NC(=O)CNCc2ccccn2)cc1S(=O)(=O)N(C)C`, 6.73%.

For the compound `CC(=O)n1c(C=Nc2ccccc2)c(O)c2ccccc21`, the inhibition was 4.07%. With `Cc1ccc(S(=O)(=O)CCC(=O)OCc2ccccc2)cc1` the figure was -3.07%. On to `CCOc1cccc(-c2nn3c(-c4ccccn4)nnc3s2)c1`, for which the inhibition was 6.06%. Regarding `Cc1[nH]c2ccccc2c1C(=O)CSCC(=O)O`, the inhibition was 13.6%. As for `COc1ccc(-c2cc(C(F)(F)F)nc(S(C)(=O)=O)n2)cc1OC`, the figure is 71.7% (active); as for `O=C(CO/N=C/c1ccc(OC(F)F)cc1)NCc1ccc(F)cc1`, 6.32%. With `O=C1COc2ccc(C(=O)COC(=O)c3cccnc3Cl)cc2N1` the figure was 11%; with `O=C(c1ccccc1)c1ccc(OCC(O)CN2CCCC2)cc1` (configuration not stated), 31.6%. On to `CCc1ccccc1NC(=O)CSc1nnc(-c2ccncc2)o1`, for which the inhibition was -6.71%. With `O=C(NCCc1ccccc1)C1CCN(S(=O)(=O)c2ccc(Br)s2)CC1` the figure was -1.73%; with `N/C(=N\OC(=O)Cc1ccccc1[N+](=O)[O-])c1ccc(Br)cc1`, 10.7%. As for `O=C(NCC1CCCCC1)c1cc(S(=O)(=O)N2CCCCC2)ccc1N1CCOCC1`, the figure is 7.99%. With `O=C(CSc1cccc2cccnc12)N/N=C/c1cccnc1` the figure was 101% (active).

Regarding `CCOC(=O)C1CCN(CCC(=O)Nc2cccc(C)c2)CC1`, the inhibition is 92.7% (active). With `CN(C)CCNC(CC(=O)Nc1ccc(Cl)c(Cl)c1)C(=O)O` (configuration not stated) the figure was -6.23%; with `CS(=O)(=O)N1CCc2cc(C(=O)Nc3ccccc3)ccc21`, -3.72%; with `COc1cccc(NC(=O)c2ccc(S(=O)(=O)N(C)C)cc2)c1`, -7.02%.

Turning to `CCn1c(O)c(N=NC(=O)c2cccc(S(=O)(=O)N3CCCCC3)c2)c2ccccc21`, the inhibition is 3.18%. As for `Cc1cc(C)n(CC(O)CN(c2ccccc2)S(=O)(=O)c2ccc3ccccc3c2)n1` (configuration not stated), the figure is 61.1% (active); as for `CCOC(=O)C1(Cc2ccccc2C(F)(F)F)CCN(C(=O)c2cc(C)n(C)n2)CC1`, 5.02%; as for `CCOC(=O)N1CCN(C(=O)CSc2ccc(Cl)cc2)CC1`, -6.22%. With `COc1ccc(-n2c(SCC(=O)NCc3cccs3)nnc2-c2ccoc2C)cc1` the figure was 5.39%.

As to `COc1ccc(NC(=O)N2CCC(Cc3ccccc3)CC2)cc1`, the inhibition was -0.62%.
